In the supplement of paper PMC12067926 one finds relative growth data, which are given here for 16 compounds.

Molecules are shown by their SMILES.

The subject of the first assay is Pseudomonas 2 (Pseudomonas vancouverensis). Nature of the assay: relative growth (AUC of 72 h growth curve relative to DMSO control, dAUC) (ratio); higher = more growth (less inhibition), active = hit call of the paper. As to conditions: 20 µM;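 active = growth AUC significantly below the DMSO wells by Dunnett test; inactive = the rest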. An outline of the steps:
(§1)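 Isolates from Icelandic stream sediments and Silwood Park soil, along with whole sediment communities, were grown in Luria–Bertani medium to carrying capacity and diluted 1:100 into 96-well plates with each chemical at 20 µM (1% DMSO). A600 was measured hourly for 72 h, and values were averaged over three biological replicates. Relative growth (dAUC) is the spline-integrated growth-curve area over the mean of the DMSO controls.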
Take `Nc1c(Cl)c(F)nc(OCC(=O)O)c1Cl`: the relative growth was 1 (inactive).
The same measure, in the same setting: the same measure for `O=C1C=C(N(Cc2ccc(Cl)nc2)CC(F)F)CO1`: 0.993 (inactive); for `CC1(C)C(C(=O)OC(C#N)c2cccc(Oc3ccccc3)c2)C1(C)C` (stereo unspecified): 1 (inactive).
Same read-out and setting: the same measure for `COP(=O)(OC)OC=C(Cl)Cl`: 0.963 (inactive).

Another assay relates to Pseudomonas 3 (Pseudomonas mandelii). The description is as above. As to conditions: 20 µM. The gist of the method:
as §1
On to `CCOc1cc(Oc2ccc(C(F)(F)F)cc2Cl)ccc1[N+](=O)[O-]`, for which the relative growth is 1.05 (inactive).
The same measure, in the same setting: the result for `O=C(NC(=O)c1c(F)cccc1F)Nc1ccc(OC(F)(F)C(F)OC(F)(F)F)c(Cl)c1` (stereo unspecified) reads 0.99 (inactive).
The same measure, in the same setting: the result for `Cc1cc(C)nc(Nc2ccccc2)n1` reads 1.03 (inactive); that for `CC(C)NC(=O)N1CC(=O)N(c2cc(Cl)cc(Cl)c2)C1=O`, 0.906 (inactive); that for `Cc1nnc(-c2ccccc2)c(=O)n1N`, 1.03 (inactive).
The same measure, in the same setting: the same measure for `CSc1nc(NC(C)C)nc(NC(C)C)n1`: 1.02 (inactive).
In the case of `C/C(=N\C#N)N(C)Cc1ccc(Cl)nc1`, the relative growth is 0.987 (inactive).
Still for that read-out and setting: the same measure for `Cc1cccc2sc3nncn3c12`: 1.03 (inactive); for `Fc1ccc(Oc2ccnc3cc(Cl)cc(Cl)c23)cc1`: 1.06 (inactive); for `COP(N)(=O)SC` (stereo unspecified): 1.06 (inactive).
Same read-out and setting: the result for `COc1cc(OC)nc(NC(=O)NS(=O)(=O)c2ncccc2C(=O)N(C)C)n1` reads 1.01 (inactive); that for `CC[C@H]1CCC[C@H](O[C@H]2CC[C@H](N(C)C)[C@@H](C)O2)[C@@H](C)C(=O)C2=C[C@@H]3[C@@H](C=C(C)[C@@H]4C[C@@H](O[C@@H]5O[C@@H](C)[C@H](OC)[C@@H](OC)[C@H]5OC)C[C@@H]34)[C@@H]2CC(=O)O1.CC[C@H]1CCC[C@H](O[C@H]2CC[C@H](N(C)C)[C@@H](C)O2)[C@@H](C)C(=O)C2=C[C@H]3[C@@H]4C[C@H](O[C@@H]5O[C@@H](C)[C@H](OC)[C@@H](OC)[C@H]5OC)C[C@H]4C=C[C@H]3C2CC(=O)O1`, 1.04 (inactive).
